Results reported in PubChem BioAssay (Tox21).
Where “and” joins values, the source holds several entries; their conditions need not be identical. Identical values can stand only once. Inconclusive results are not listed. Some structures have more than one record in an assay (separate samples or runs), and their calls can disagree. Calls of active or inactive are those of the source. Unless noted, calls follow the shape of the dose curve; as a rule, active = well fitted curve in the direction sought with a large enough effect in the repeat runs; inconclusive = weak or mixed curves; inactive = no such curve, though single readings can be large; an effect the other way counts as inactive or inconclusive.

Tests used:
[1] = molecular target: Androgen receptor (Homo sapiens) (UniProt P10275); assay: qHTS assay to identify small molecule agonists of the androgen receptor (AR) signaling pathway using the MDA cell line (AID 743040; also: nearly all actives have a fitted effect of over 20% in size); details: MDA-kb2 AR-luc cells, MMTV luciferase, 16 h, stronger effect = higher value
In short: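 After a 5 h incubation at 37C and 0% CO2, MDA-kb2 reporter cells were dosed with compounds in DMSO and kept 16 h under the same conditions. Luciferase activity was then read as luminescence with ONE-Glo.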

[2] = qHTS assay to test for compound auto fluorescence at 535 nm (green) in HEK293 cells (AID 720680); details: green autofluorescence 485/535 nm; series mostly up to 91.3 µM
[3] = qHTS assay to test for compound auto fluorescence at 460 nm (blue) in HEK293 cell free culture (AID 720681); details: cell-free medium, autofluorescence 405/460 nm (blue); series mostly up to 91.3 µM
In short: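 Blue fluorescence (Ex 405/Em 460 nm, triamterene-equivalent) was read immediately after pin transfer of compound or DMSO into medium (DMEM, 10% FBS) without cells.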

[4] = qHTS assay to test for compound auto fluorescence at 535 nm (green) in HEK293 cell free culture (AID 720682); details: cell-free medium, green autofluorescence 485/535 nm, stronger effect = higher value; series mostly up to 91.3 µM
In short: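 DMEM + 10% FBS, cell-free; cpd or DMSO pinned in; Ex485/Em535 read; output as fluorescein-equivalent signal.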

[5] = qHTS assay to test for compound auto fluorescence at 590 nm (red) in HEK293 cell free culture (AID 720683); details: cell-free medium autofluorescence, Ex540/Em590 red; series mostly up to 91.3 µM
In short: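 Red-channel autofluorescence of compounds in culture medium (DMEM, 10% FBS), no cells, measured at 540/590 nm. Rose Bengal sodium is the reference fluorophore for equivalence.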

[6] = qHTS assay to test for compound auto fluorescence at 590 nm (red) in HepG2 cell free culture (AID 720684); details: cell-free medium autofluorescence, red 540/590 nm; series mostly up to 91.3 µM
In short: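 Plate contents were MEM with 10% FBS plus test compound or DMSO, no cells. Fluorescence was recorded with 540 nm excitation and 590 nm emission.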

[7] = qHTS assay to test for compound auto fluorescence at 535 nm (green) in HepG2 cell free culture (AID 720686); details: Cell-free medium, green autofluorescence 485/535 nm; series mostly up to 91.3 µM
[8] = qHTS assay to test for compound auto fluorescence at 460 nm (blue) in HepG2 cells (AID 720687); details: autofluorescence 405/460 nm, 1 h; series mostly up to 91.3 µM
In short: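 Blue-channel autofluorescence (Ex/Em 405/460 nm, triamterene-equivalent) was measured after 1 hr compound exposure at 37 C, 5% CO2. Cells were HepG2, plated overnight at 37 C in MEM plus 10% FBS.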

[9] = molecular target: Glucocorticoid receptor (Homo sapiens) (UniProt P04150); assay: qHTS assay to identify small molecule antagonists of the glucocorticoid receptor (GR) signaling pathway (AID 720692; active = well fitted inhibition curve with a large enough effect in the signal ratio in the repeat runs, not every such curve was filed as active; the % refers to the signal ratio; also: potency is read from the fitted curve at half-maximal effect); details: GR-bla HeLa, beta-lactamase FRET ratio, dexamethasone-stimulated, 18 h; series mostly up to 58.5 µM
In short: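 Fluorescence from cleaved LiveBLAzer B/G FRET substrate reports GRE-driven beta-lactamase in HeLa cells; compounds are tested against 5 nM dexamethasone (final) over 18 h at 37 C, substrate incubation 2 h at room temperature.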

[10] = qHTS assay to identify small molecule antagonists of the glucocorticoid receptor (GR) signaling pathway - cell viability counter screen (AID 720693); details: GR-bla HeLa viability, CellTiter-Glo luminescence, 18 h, with 5 nM dexamethasone present; series mostly up to 58.5 µM; also: nearly all actives have a fitted effect of over 55% in size
[11] = qHTS assay for identifying genotoxic compounds that show differential cytotoxicity against isogenic chicken DT40 cell lines with known DNA damage response pathways - wild type cell line (AID 743012); details: DT40 wild type chicken cells viability, CellTiter-Glo, 40 h; series mostly up to 68.4 µM; also: nearly all actives have a fitted effect of over 60% in size; also: potency is read from the fitted curve at half-maximal effect
In short: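 Quantitative HTS on parental DT40 cells: 40 h compound treatment at 37 C/5% CO2, with viability then determined by CellTiter-Glo luminescence. Values serve as the DNA repair-proficient reference for differential cytotoxicity.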

[12] = qHTS assay for identifying genotoxic compounds that show differential cytotoxicity against isogenic chicken DT40 cell lines with known DNA damage response pathways - Rev3 mutant cell line (AID 743014); details: chicken DT40 Rev3-/- viability, CellTiter-Glo, 40 h; series mostly up to 68.4 µM; also: nearly all actives have a fitted effect of over 55% in size; also: potency is read from the fitted curve at half-maximal effect
[13] = qHTS assay for identifying genotoxic compounds that show differential cytotoxicity against isogenic chicken DT40 cell lines with known DNA damage response pathways - Rad54/Ku70 mutant cell line (AID 743015); details: DT40 Rad54/Ku70 mutant viability, CellTiter-Glo, 40 h; series mostly up to 66.8 µM; also: nearly all actives have a fitted effect of over 60% in size; also: potency is read from the fitted curve at half-maximal effect
[14] = qHTS assay to identify small molecule antagonists of the androgen receptor (AR) signaling pathway - cell viability counter screen (AID 743033; also: nearly all actives have a fitted effect of over 45% in size); details: AR-bla HEK293 viability, CellTiter-Glo luminescence, 16 h; series mostly up to 58.5 µM
[15] = qHTS assay to identify small molecule antagonists of the androgen receptor (AR) signaling pathway using the MDA cell line - cell viability counter screen (AID 743041; also: nearly all actives have a fitted effect of over 45% in size); details: MDA-kb2 viability, CellTiter-Fluor, 16 h, cells co-treated with R1881 androgen agonist; series mostly up to 70.3 µM
In short: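 R1881-driven MDA-kb2 AR-luc cells, 3,000/well, were dosed with library compounds for 16 h; cell health came from CellTiter-Fluor fluorescence in the reporter wells.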

[16] = qHTS assay to test for compound auto fluorescence at 460 nm (blue) in HepG2 cell free culture (AID 720685); details: Cell-free culture medium, blue autofluorescence 405/460 nm; series mostly up to 91.3 µM
In short: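 Compound (23 nL) or DMSO pinned into cell-free MEM with 10% FBS; blue fluorescence read at 405/460 nm excitation/emission, expressed as auto-fluorescence equivalency to triamterene.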

[17] = molecular target: Glucocorticoid receptor (Homo sapiens) (UniProt P04150); assay: qHTS assay to identify small molecule agonists of the glucocorticoid receptor (GR) signaling pathway (AID 720691; active = well fitted activation curve with a large enough effect in the signal ratio in the repeat runs, not every such curve was filed as active; the % refers to the signal ratio); details: GR-bla HeLa, beta-lactamase reporter ratio, 18 h; series mostly up to 62.4 µM
In short: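 Beta-lactamase reporter activity, read as fluorescence intensity, was measured in GR-bla HeLa cells exposed to compounds for 18 h at 37 C and then loaded with LiveBLAzer B/G FRET substrate for 2 h at room temperature.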

[18] = molecular target: Androgen receptor (Homo sapiens) (UniProt P10275); assay: qHTS assay to identify small molecule antagonists of the androgen receptor (AR) signaling pathway (AID 743035; active = well fitted inhibition curve with a large enough effect in the signal ratio in the repeat runs, not every such curve was filed as active; the % refers to the signal ratio); details: HEK293 AR-UAS-bla, R1881-stimulated, beta-lactamase FRET, 16 h; series mostly up to 58.5 µM
In short: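 Cell line: GeneBLAzer AR-UAS-bla GripTite (HEK293). Stimulus: R1881 added after compound. Exposure: 16 h, 37C, 5% CO2. Readout: LiveBLAzer B/G FRET fluorescence after 2 h at room temperature.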

[19] = molecular target: Androgen receptor (Homo sapiens) (UniProt P10275); assay: qHTS assay to identify small molecule agonists of the androgen receptor (AR) signaling pathway (AID 743036; active = well fitted activation curve with a large enough effect in the signal ratio in the repeat runs, with a control signal flat, not every such curve was filed as active; the % refers to the signal ratio); details: HEK293 AR-UAS-bla GripTite, beta-lactamase FRET ratio, 16 h; series mostly up to 62.4 µM
In short: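 Screening used 2,000 AR-bla HEK293 cells per well, treated 16 h at 37C with test compounds in DMSO alongside positive and DMSO-only controls; beta-lactamase activity was then read by LiveBLAzer B/G FRET fluorescence after 2 h at room temperature.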

[20] = molecular target: Androgen receptor (Homo sapiens) (UniProt P10275); assay: qHTS assay to identify small molecule antagonists of the androgen receptor (AR) signaling pathway using the MDA cell line (AID 743042; also: nearly all actives have a fitted effect of over 55% in size); details: MDA-kb2 AR-luc, MMTV luciferase, R1881 antagonist, 16 h; series mostly up to 70.3 µM
In short: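 Antagonist mode: compounds plus R1881 agonist added to MDA-kb2 AR-luc cells, incubated 16 h at 37C. Luciferase reporter luminescence quantified, with multiplexed CellTiter-Fluor readout for cell viability.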
% is scaled to controls: 0 for no effect and ±100 for the full control effect.

Androgen receptor (Homo sapiens), sequence (P10275 whole entry, looked up): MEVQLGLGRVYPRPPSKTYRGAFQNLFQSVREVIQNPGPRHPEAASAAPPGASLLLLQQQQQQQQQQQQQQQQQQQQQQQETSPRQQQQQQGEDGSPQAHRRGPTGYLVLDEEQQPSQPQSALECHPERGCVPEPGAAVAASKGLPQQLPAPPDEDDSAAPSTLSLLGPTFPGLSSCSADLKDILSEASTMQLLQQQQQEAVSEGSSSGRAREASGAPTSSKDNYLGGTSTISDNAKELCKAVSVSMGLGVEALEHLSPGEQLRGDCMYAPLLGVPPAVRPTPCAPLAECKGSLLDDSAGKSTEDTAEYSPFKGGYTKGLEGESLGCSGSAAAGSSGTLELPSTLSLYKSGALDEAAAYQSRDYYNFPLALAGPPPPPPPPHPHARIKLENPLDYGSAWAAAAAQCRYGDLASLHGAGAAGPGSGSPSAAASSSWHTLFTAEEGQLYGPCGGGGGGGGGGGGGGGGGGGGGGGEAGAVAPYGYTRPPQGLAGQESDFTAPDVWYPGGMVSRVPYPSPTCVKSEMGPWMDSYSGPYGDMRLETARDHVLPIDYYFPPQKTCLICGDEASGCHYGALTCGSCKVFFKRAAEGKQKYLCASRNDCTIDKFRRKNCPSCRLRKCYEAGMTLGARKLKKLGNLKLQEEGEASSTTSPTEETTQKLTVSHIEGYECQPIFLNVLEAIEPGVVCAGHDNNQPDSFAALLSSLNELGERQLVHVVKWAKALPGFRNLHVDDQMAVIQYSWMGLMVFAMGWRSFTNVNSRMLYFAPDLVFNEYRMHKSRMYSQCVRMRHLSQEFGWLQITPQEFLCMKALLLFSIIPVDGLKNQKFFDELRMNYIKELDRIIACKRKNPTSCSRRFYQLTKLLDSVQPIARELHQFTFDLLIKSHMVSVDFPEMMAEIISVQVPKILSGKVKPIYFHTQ
Glucocorticoid receptor (Homo sapiens), sequence (P04150 whole entry, looked up): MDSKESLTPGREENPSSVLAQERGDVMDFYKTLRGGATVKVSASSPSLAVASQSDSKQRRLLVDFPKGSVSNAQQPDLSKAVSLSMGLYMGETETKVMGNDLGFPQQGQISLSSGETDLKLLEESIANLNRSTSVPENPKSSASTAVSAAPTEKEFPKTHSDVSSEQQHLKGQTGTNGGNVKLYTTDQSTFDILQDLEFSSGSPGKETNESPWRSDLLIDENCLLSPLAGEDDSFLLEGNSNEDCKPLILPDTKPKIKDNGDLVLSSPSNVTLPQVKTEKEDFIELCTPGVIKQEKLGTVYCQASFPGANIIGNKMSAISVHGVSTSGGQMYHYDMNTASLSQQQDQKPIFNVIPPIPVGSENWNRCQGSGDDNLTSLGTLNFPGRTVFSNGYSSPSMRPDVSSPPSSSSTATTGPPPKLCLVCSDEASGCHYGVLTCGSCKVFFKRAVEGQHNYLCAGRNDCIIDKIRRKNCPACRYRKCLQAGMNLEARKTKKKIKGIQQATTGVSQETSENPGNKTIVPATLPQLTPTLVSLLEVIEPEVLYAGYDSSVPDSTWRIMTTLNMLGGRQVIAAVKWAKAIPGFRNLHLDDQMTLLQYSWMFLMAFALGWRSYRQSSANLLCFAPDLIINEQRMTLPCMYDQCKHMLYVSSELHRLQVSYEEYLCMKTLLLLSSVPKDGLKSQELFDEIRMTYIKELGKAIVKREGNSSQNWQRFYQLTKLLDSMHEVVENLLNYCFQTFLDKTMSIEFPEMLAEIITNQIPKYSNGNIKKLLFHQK

Cc1ccccc1Cl
inactive: activity change ([1]; at 95 µM (top of the series)) -0.806%

Cc1ccc(C(C)C)cc1
inactive: activity change ([1]; at 95 µM (top of the series)) 0.115%

COc1cc(NC(=O)CC(C)=O)c(OC)cc1Cl
active: Potency [9] 54.9 µM
inactive: outcome [2] | Potency [3] | outcome [4] | outcome [5] | outcome [6] | outcome [7] | Potency [8] | Potency [10] | Potency [11] | Potency [12] | Potency [13] | Potency [14] | Potency [15]

CCCOC(=O)NCCCN(C)C
inactive: outcome [2] | Potency [3] | outcome [4] | outcome [5] | outcome [6] | Potency [8] | Potency [10] | Potency [11] | Potency [12] | Potency [13] | Potency [14] | Potency [15]

O=C1C(N(CO)C(=O)NCO)N(CO)C(=O)N1CO (centres undefined)
inactive: outcome [2] | Potency [3] | outcome [4] | outcome [5] | outcome [6] | Potency [16] | Potency [8] | Potency [10] | Potency [11] | Potency [12] | Potency [13] | Potency [14] | Potency [15]

O=c1n(CCCN2CCN(c3cccc(Cl)c3)CC2)nc2ccccn12
inactive: outcome [2] | Potency [3] | outcome [4] | outcome [5] | outcome [6] | outcome [7] | Potency [8] | Potency [10] | Potency [14] | Potency [15]
inactive and 43.3 µM (active): Potency [13]
inactive and 54.5 µM (active): Potency [11] | Potency [12]

CC(=O)OC/C=C(\C)CCC=C(C)C
inactive: outcome [2] | Potency [3] | outcome [4] | outcome [5] | outcome [6] | outcome [7] | Potency [8] | outcome [17] | Potency [9] | Potency [10] | Potency [11] | Potency [12] | Potency [13] | Potency [14] | Potency [15]

OB(O)O
inactive: outcome [2] | Potency [3] | outcome [4] | outcome [5] | outcome [6] | Potency [8] | Potency [9] | Potency [10] | Potency [11] | Potency [12] | Potency [13] | Potency [14] | Potency [15]

CC/C=C(\C(=O)N[C@@H]1C(=O)N2C(C(=O)OCOC(=O)C(C)(C)C)=C(COC(N)=O)CS[C@H]12)c1csc(N)n1
inactive: outcome [2] | Potency [3] | outcome [4] | outcome [5] | outcome [6] | Potency [16] | Potency [8] | Potency [9] | Potency [10] | Potency [11] | Potency [12] | Potency [13] | Potency [14] | Potency [15]

O=[N+]([O-])c1cc(C(F)(F)F)ccc1Cl
inactive: outcome [2] | Potency [3] | outcome [4] | outcome [5] | Potency [16] | outcome [7] | Potency [8] | outcome [17] | Potency [9] | Potency [10] | Potency [11] | Potency [12] | Potency [13] | Potency [14] | Potency [18] | Potency [19] | activity change ([1]; at 70.3 µM (top of the series)) -0.292% | activity change ([1]; at 95 µM (top of the series)) 5.79% | Potency [20]

COC(=O)CCCCC(=O)OC
inactive: outcome [2] | Potency [3] | outcome [4] | outcome [5] | outcome [6] | Potency [8] | outcome [17] | Potency [9] | Potency [10] | Potency [11] | Potency [12] | Potency [13] | Potency [14] | Potency [15]
